This note sets out measurements from ChEMBL document CHEMBL3988442, “University of Dundee, Small-Polar-MMV Screening Library” (2021).

For some of these results: Results with a measured potency or affinity are listed apart.

Holding throughout (set-up): scale not given: direction of the effect not stated beside the values
The target in experiment [1] is Protein translocase subunit SecA (Escherichia coli (strain K12)) (UniProt P10408). Nature of the experiment: Assay to Identify E. coli SecA ATPase Inhibitors. It counts as functional. The settings on record: 30 µM.
Sequence of Protein translocase subunit SecA (Escherichia coli (strain K12)) (P10408 whole entry): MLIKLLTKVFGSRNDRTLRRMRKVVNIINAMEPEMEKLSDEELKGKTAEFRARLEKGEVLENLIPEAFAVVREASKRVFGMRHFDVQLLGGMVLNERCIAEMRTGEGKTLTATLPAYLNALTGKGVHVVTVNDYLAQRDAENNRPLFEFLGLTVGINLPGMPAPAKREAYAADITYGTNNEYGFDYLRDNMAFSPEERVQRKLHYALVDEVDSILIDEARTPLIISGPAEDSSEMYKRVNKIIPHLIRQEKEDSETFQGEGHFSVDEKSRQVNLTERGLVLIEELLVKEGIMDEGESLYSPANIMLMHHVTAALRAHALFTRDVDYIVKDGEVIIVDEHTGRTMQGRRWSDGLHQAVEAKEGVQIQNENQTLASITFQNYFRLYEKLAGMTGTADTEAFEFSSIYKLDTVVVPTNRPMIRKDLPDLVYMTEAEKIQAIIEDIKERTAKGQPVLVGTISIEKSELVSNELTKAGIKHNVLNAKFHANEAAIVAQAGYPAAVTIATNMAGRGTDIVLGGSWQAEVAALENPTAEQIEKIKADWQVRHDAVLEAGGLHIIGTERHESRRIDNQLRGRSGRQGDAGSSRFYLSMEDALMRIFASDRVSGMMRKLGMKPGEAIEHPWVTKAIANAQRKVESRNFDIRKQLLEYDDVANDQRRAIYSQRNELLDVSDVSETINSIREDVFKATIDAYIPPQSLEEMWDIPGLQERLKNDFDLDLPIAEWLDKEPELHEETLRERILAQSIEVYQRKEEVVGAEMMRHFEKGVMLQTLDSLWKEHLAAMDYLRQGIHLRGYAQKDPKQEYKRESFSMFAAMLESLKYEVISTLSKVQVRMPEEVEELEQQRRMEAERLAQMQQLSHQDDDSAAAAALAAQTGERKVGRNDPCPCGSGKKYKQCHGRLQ
Experiment [2] addresses T1, Ubiquitin-activating enzyme e1, putative (Leishmania donovani (strain BPK282A1)) (UniProt E9BSI1).
T1 sequence (whole entry): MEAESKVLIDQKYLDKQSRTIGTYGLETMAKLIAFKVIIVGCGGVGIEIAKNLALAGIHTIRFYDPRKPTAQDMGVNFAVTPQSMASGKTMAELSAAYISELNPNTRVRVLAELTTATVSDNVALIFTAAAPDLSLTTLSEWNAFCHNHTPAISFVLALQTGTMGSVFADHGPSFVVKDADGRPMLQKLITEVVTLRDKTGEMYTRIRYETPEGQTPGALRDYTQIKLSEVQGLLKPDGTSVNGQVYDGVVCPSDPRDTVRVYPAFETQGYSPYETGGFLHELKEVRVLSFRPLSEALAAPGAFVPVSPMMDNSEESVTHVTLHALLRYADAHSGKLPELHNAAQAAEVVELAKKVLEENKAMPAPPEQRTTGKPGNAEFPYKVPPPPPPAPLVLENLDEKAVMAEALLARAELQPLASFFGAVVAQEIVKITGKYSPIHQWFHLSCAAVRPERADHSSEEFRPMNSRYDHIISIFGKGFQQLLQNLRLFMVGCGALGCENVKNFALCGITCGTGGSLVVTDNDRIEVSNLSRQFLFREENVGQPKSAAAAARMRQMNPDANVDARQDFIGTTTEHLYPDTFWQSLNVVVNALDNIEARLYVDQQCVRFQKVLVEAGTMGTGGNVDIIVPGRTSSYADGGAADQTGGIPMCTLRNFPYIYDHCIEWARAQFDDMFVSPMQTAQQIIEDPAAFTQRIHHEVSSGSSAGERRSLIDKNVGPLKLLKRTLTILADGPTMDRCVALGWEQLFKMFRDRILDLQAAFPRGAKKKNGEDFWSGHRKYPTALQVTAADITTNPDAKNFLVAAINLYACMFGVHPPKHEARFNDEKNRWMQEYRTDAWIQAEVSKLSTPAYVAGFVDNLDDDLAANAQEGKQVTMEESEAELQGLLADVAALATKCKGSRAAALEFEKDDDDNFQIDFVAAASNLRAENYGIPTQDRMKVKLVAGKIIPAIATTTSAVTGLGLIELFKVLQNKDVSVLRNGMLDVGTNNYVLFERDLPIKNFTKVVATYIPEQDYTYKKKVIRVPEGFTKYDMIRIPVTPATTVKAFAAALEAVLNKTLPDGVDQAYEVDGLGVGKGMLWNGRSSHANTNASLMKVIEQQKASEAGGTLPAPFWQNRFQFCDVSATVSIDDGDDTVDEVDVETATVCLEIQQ
Nature of the experiment: Leishmania donovani Ubiquitin Activating Enzyme (LdE1). The class given is functional. The note with it: 30 µM.

Experiment [3] has as its target AMP-activated protein kinase, AMPK (Homo sapiens) (UniProt P54646+O43741+P54619+Q9UGJ0+Q9Y478+Q13131+Q9UGI9). Nature of the experiment: AMP-dependent Kinase enzyme assay. An in vitro enzyme assay that detects ADP turnover that is directly proportional to AMPK activity. This uses naive AMPK that is activated during the assay with MK-8722. The class given is functional. The note with it: 30 µM.

Experiment [4] has as its target Sialic acid-binding Ig-like lectin 9 (Homo sapiens) (UniProt Q9Y336). As to the kind of experiment: Hs-Siglec9 ALPHAscreen SOP 20170721. The settings on record: 10 µM. A general note: Bead proximity is the source of the signal in Alpha formats.
The test system of experiment [5] is Trypanosoma cruzi. Nature of the experiment: Trypanosoma cruzi phosphomannomutase and mannose-1-phosphate guanylyltransferase assay. The class given is functional. The settings on record: 10 µM.
In experiment [6] the target is T2, Arginase-2, mitochondrial (Homo sapiens) (UniProt P78540).
T2 sequence (whole entry): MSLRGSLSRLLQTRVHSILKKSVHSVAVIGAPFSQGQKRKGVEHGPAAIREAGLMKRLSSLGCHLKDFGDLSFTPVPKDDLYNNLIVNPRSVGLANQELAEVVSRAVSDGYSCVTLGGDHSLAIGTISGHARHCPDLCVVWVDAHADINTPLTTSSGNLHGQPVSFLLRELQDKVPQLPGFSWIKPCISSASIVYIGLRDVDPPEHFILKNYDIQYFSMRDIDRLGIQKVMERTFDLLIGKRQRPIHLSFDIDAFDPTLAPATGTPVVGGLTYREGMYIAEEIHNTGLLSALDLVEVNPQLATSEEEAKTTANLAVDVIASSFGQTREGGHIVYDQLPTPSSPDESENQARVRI
As to the kind of experiment: in vitro enzyme assay to detect the production of urea directly proportional to the activity of Arginase II. Also: in the data most compounds retested in dose-response had high values. The class given is functional. The note with it: 33.3 µM.

Experiment [7] has as its target T3, Proteasome subunit beta (Trypanosoma cruzi) (UniProt O96673).
T3 sequence (whole entry): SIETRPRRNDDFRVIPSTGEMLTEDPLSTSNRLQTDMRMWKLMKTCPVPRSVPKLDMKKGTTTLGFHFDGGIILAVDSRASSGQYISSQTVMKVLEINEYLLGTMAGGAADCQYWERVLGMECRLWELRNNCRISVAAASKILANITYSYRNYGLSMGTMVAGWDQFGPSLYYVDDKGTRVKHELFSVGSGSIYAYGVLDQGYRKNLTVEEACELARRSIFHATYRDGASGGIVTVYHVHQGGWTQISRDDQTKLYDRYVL
Nature of the experiment: Trypanosoma cruzi proteasome chymotrypsin-like activity (TcProtChymo) assay. Also: in the data most compounds retested in dose-response had high values. The class given is functional. The settings on record: 9.37 µM.

The species entered for experiment [8] is Homo sapiens. As to the kind of experiment: To identify inhibition of the IFN signalling (Jak-Stat) pathway via expression of an eGFP reporter gene under the control of an IFN-stimulated response element (ISRE) containing MxA promoter. It counts as functional. The settings on record: 30 µM.
For experiment [9], the target named is T4, Tyrosyl-tRNA synthetase, putative (Trypanosoma cruzi (strain CL Brener)) (UniProt Q4DSP6).
T4 sequence (whole entry): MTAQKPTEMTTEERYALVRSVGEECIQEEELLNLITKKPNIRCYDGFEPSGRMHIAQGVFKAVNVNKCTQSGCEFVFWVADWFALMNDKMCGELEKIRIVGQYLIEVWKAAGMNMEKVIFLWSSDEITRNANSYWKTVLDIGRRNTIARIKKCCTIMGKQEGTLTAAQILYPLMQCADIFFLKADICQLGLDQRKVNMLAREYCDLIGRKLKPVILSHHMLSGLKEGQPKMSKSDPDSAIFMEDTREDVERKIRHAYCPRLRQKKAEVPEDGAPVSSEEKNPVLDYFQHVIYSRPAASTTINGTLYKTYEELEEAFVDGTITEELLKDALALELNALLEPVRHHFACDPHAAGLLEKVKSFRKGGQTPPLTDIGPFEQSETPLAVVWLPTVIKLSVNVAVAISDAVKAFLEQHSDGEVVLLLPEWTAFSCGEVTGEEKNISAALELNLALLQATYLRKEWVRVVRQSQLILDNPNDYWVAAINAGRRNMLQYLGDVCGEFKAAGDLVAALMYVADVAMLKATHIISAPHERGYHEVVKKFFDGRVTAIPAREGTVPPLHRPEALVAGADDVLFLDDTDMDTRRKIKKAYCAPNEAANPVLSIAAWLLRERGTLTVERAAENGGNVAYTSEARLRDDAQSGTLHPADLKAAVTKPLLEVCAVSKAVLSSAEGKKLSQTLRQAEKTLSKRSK
Nature of the experiment: Trypanosoma cruzi tyrosyl tRNA synthetase (TcYRS) _High Tyrosine SOP. Also: in the data most compounds retested in dose-response had high values. The class given is functional. The settings on record: 30 µM.

The target of experiment [10] is T4, Tyrosyl-tRNA synthetase, putative (Trypanosoma cruzi (strain CL Brener)). Nature of the experiment: Trypanosoma cruzi tyrosyl tRNA synthetase (TcYRS) SOP. It counts as functional. The note with it: 30 µM.
In experiment [11] the target is Chromo domain-containing protein 1 (Saccharomyces cerevisiae (strain ATCC 204508 / S288c) (Baker's yeast)) (UniProt P32657). Nature of the experiment: ScCHD-1 Enzyme Inhibition Assay. Also: in the data most compounds retested in dose-response had high values. The class given is functional. The settings on record: 30 µM.
Sequence of Chromo domain-containing protein 1 (Saccharomyces cerevisiae (strain ATCC 204508 / S288c) (Baker's yeast)) (P32657 whole entry, the tested form may be a part): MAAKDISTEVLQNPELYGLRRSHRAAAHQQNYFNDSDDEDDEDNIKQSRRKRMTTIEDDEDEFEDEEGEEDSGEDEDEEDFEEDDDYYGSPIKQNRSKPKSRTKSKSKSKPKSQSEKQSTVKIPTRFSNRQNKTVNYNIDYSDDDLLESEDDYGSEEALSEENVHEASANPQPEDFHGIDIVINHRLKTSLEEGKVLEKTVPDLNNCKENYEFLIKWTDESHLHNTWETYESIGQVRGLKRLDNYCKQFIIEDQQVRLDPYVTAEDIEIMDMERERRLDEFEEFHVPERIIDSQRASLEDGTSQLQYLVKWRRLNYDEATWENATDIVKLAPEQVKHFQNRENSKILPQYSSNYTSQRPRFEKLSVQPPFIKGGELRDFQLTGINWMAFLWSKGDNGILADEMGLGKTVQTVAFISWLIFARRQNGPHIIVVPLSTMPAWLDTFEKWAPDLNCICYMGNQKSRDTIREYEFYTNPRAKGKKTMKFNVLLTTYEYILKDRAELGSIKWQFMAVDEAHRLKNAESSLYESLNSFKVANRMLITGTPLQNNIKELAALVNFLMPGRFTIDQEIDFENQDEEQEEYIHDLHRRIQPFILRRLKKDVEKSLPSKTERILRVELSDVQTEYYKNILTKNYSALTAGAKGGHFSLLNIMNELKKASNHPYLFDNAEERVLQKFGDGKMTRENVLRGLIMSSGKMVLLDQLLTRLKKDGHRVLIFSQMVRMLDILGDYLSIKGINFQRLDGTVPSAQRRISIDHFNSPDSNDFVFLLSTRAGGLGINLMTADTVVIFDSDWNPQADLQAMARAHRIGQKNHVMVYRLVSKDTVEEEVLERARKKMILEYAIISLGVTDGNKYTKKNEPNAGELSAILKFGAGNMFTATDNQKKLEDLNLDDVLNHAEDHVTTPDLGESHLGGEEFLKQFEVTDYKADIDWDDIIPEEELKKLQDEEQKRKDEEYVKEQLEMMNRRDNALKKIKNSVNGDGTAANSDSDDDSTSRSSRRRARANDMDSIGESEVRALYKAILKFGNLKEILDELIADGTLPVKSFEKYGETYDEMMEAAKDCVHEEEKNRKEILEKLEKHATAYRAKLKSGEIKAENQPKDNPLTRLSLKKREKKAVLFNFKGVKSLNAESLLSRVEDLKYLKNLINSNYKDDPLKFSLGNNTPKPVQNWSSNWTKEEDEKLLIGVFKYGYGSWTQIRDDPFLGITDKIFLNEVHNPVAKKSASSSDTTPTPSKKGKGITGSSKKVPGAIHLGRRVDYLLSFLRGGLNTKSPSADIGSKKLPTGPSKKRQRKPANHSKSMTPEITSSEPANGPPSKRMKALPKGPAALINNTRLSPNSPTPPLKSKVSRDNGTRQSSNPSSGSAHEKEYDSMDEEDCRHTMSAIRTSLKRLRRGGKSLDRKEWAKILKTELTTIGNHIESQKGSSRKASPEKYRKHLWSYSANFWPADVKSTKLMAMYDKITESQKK

Sequence of Sialic acid-binding Ig-like lectin 9 (Homo sapiens) (Q9Y336 whole entry): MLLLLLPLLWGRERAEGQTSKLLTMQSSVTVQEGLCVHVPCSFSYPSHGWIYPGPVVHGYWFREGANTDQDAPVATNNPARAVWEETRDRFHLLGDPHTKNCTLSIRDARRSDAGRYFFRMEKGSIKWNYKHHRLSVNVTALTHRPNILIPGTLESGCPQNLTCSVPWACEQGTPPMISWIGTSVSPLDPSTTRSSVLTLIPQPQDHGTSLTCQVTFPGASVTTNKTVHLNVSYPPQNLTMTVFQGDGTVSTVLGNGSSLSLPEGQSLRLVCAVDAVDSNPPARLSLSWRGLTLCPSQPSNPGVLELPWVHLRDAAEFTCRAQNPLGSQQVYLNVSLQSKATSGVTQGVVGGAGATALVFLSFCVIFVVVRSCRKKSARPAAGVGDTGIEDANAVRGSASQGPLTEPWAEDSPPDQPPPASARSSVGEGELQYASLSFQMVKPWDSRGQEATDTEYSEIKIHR

Turning to `N#Cc1ccnc(N2CCN(CC(O)c3cccc(F)c3)CC2)c1` (stereo not drawn), the Percent Effect was -4.31% in experiment [1]; 2.7% in experiment [2]; 0.651% in [3]; -0.828% in experiment [4]; -3.42% in experiment [5]; 3.72% in [6]. The Percent Effect in experiment [7] was 2.83%; in experiment [8], -1.26%; in experiment [9], 5.38%; in [10], 11.1%; in experiment [11], -2.53%.
Take `O=C(c1ccnnc1)N1C[C@H](Oc2cccnc2)[C@H]2OCCC[C@H]21`: the Percent Effect is -5.64% in experiment [1]; 0% in experiment [2]; -1.06% in experiment [3]; -4.69% in experiment [4]; 0.781% in experiment [5]; -0.417% in experiment [6]. Besides, the Percent Effect is 4.65% in [7]; -14.6% in experiment [8]; 11.9% in experiment [9]; 15.8% in experiment [10]; -3.24% in experiment [11].
On to `CNC(=O)c1cccc(CNC(=O)C2CC(=O)N(CCN(C)C)C2)c1` (stereo not drawn), for which the Percent Effect is -5.39% in experiment [1]; 5.33% in experiment [2]; 4.48% in [3]; 0.817% in experiment [4]; -2.63% in experiment [5]; -1.04% in experiment [6]. For the same compound, the Percent Effect in experiment [7] is 12.2%; in [8], 14.1%; in experiment [9], 3.83%; in experiment [10], 6.17%; in [11], -3.88%.
With `N#Cc1ccc(C(=O)NCCCNc2ccc(C(F)(F)F)cn2)cc1`, the Percent Effect was -0.682% in experiment [1]; 13.2% in [2]; 3.77% in experiment [3]; -0.309% in [4]; -7.52% in experiment [5]; -0.766% in experiment [6]. Also, the Percent Effect was 9.02% in experiment [7]; 35.5% in [8]; 7.35% in [9]; 17.1% in experiment [10]; -10.9% in experiment [11].
Take `COCC(c1cccc(C(F)(F)F)c1)N(C)C(=O)c1ccncc1` (stereo not drawn): the Percent Effect in experiment [1] was -4.42%; in [2] it was 21.1%; in experiment [3], -0.328%; in [4] it was -2.24%; in experiment [5], 8.46%; in experiment [6], -4.21%. Besides, the Percent Effect in experiment [7] was 23.2%; in experiment [8] it was 26.2%; in experiment [9], 8.33%; in [10], 21.9%; in experiment [11], -14.7%.
As to `CCCn1nc(C)c(CNC(=O)C2COc3c(cccc3OC)C2)c1C` (stereo not drawn), the Percent Effect was -3.57% in [1]; 2.74% in [2]; -2.55% in [3]; 6.74% in experiment [4]; 1.19% in [5]; -5.59% in experiment [6]. Further, the Percent Effect in [7] is 15.5%; in [8], 10.2%; in experiment [9], 6.25%; in experiment [10], 16.1%; in experiment [11], -3.25%.
On to `Cc1cnc(C(=O)N2CCCN(Cc3csc(C)n3)CC2)cn1`, for which the Percent Effect is -5.93% in [1]; 13.7% in experiment [2]; -7.71% in [3]; 11.9% in [4]; 6.75% in experiment [5]; 2% in [6]. Also, the Percent Effect was 18.8% in experiment [7]; -1.38% in [8]; 5.21% in experiment [9]; 8.64% in experiment [10]; -12.5% in [11].
Turning to `Cc1ccc(C(=O)N2CCN(C(=O)NC(C)Cn3ccnc3)CC2)o1` (stereo not drawn), the Percent Effect was -1.19% in [1]; 10.5% in [2]; 2.03% in [3]; 13.1% in experiment [4]; 3.38% in experiment [5]; 2.3% in [6]. Further, the Percent Effect in [7] is 4.51%; in experiment [8], 18.1%; in experiment [9] it was 3.43%; in experiment [10], 19.5%; in [11], -13.5%.
